Measurements from PubChem BioAssay (EPA / NIEHS).
Calls of active or inactive are those of the source. The calls were made as follows: active = hit-call score of the fitted dose curve at least 0.9, where 1 is the maximum; inactive = score below 0.9.

Tests used:
[1] = ATG_GLI_CIS: Attagene CIS-FACTORIAL HepG2 Assay for human Zinc Finger Protein GLI1 (AID 2282945); settings: HepG2, Attagene cis-factorial reporter mRNA, GLI element; actives raise or lower the signal
Summary of the method: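 Bidirectional curve fits relative to DMSO, using reporter mRNA levels from RT-PCR plus capillary electrophoresis. Cells were HepG2 transiently carrying cis-regulated reporter constructs, harvested 24 h after dosing.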

[2] = target: Bile acid receptor (Homo sapiens) (UniProt Q96RI1); test: ATG_IR1_CIS: Attagene CIS-FACTORIAL HepG2 Assay for human Nuclear Receptor Subfamily 1 Group H Member 4 (NR1H4), IR1 submotif (AID 2282946); settings: IR1 reporter transcription, actives raise or lower the signal
Summary of the method: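 HepG2 cells transiently transfected with multiplexed cis-element reporter units read endogenous transcription factor activity. After 24 h compound exposure, reporter mRNA was quantified by RT-PCR, fluorescent labelling, HpaI digestion and capillary electrophoresis; bidirectional fitting versus DMSO baseline.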

[3] = ATG_GRE_CIS: Attagene CIS-FACTORIAL HepG2 Assay for human Glucocorticoid Response Elements (GRE) (AID 2282947); settings: HepG2 GRE cis-reporter, Attagene multiplex mRNA; actives raise or lower the signal
Summary of the method: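 Reporter transcripts read by RT-PCR with capillary electrophoresis fluorescence after a 24 h chemical exposure of HepG2 cells transiently transfected with multiple cis-element reporter units. Gain or loss fitted against DMSO.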

[4] = ATG_M_32_CIS: Attagene CIS-FACTORIAL HepG2 Assay for M32 Transcription Factor (Internal Marker) (AID 2282949); settings: HepG2 Attagene cis-factorial M32 reporter, mRNA; actives raise or lower the signal;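 also: background control marker of the multiplexed CIS panel rather than a real target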
Summary of the method: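 HepG2 human liver cells transiently transfected with cis-promoter-driven multiple reporter transcription units, dosed 24 h. Reporter mRNA quantified by RT-PCR, FAM-labelled primer extension, HpaI digest and capillary electrophoresis; bidirectional fit versus DMSO baseline.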

[5] = ATG_M_06_CIS: Attagene CIS-FACTORIAL HepG2 Assay for M06 Transcription Factor (Internal Marker) (AID 2282950); settings: HepG2 Attagene CIS-FACTORIAL M06 internal marker reporter; actives raise or lower the signal
Summary of the method: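 Serves as a background control readout. Transfected HepG2 exposed to compounds for 24 h, then reporter transcripts quantified by fluorescent RT-PCR and capillary electrophoresis. Both directions fitted against DMSO baseline.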

[6] = target: Hypoxia-inducible factor 1-alpha (Homo sapiens) (UniProt Q16665); test: ATG_HIF1a_CIS: Attagene CIS-FACTORIAL HepG2 Assay for human Hypoxia Inducible Factor 1 (HIF1A) (AID 2282951); settings: HepG2 Attagene cis-factorial HIF1a reporter transcription; actives raise or lower the signal
Summary of the method: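 Transient MRTU transfection of human HepG2 liver cells, 24 h compound treatment, then total RNA isolation, oligo(dT) reverse transcription, PCR amplification, fluorescent labelling and capillary electrophoresis of reporter fragments. Gain or loss relative to DMSO.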

[7] = target: Hepatocyte nuclear factor 6 (Homo sapiens) (UniProt Q9UBC0); test: ATG_HNF6_CIS: Attagene CIS-FACTORIAL HepG2 Assay for human Hepatocyte Nuclear Factor 6 (HNF6) (AID 2282952); settings: HepG2 Attagene cis-factorial HNF6 reporter transcription; actives raise or lower the signal
Summary of the method: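 Readout: fluorescent reporter-transcript fragments resolved by capillary electrophoresis after RT-PCR, reflecting endogenous factor activity in transfected HepG2. Exposure 24 h. Gain or loss of signal fitted bidirectionally against DMSO.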

[8] = target: Heat shock factor protein 1 (Homo sapiens) (UniProt Q00613); test: ATG_HSE_CIS: Attagene CIS-FACTORIAL HepG2 Assay for human Heat Shock Transcription Factor 1 (HSE) (AID 2282953); settings: HepG2 HSE cis-reporter, Attagene RNA transcription; actives raise or lower the signal
Summary of the method: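 Endogenous transcription factor activity in transiently transfected HepG2, read as reporter mRNA by RT-PCR with fluorescent capillary electrophoresis after 24 h. Gain or loss of signal fitted versus DMSO baseline.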

[9] = ATG_MRE_CIS: Attagene CIS-FACTORIAL HepG2 Assay for human Metal Responsive Element (MRE) (AID 2282954); settings: HepG2 MRE cis-reporter transcription, Attagene multiplex; actives raise or lower the signal
Summary of the method: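 Endogenous MRE-dependent transcription read as reporter mRNA in transiently transfected human HepG2 cells at 24 h. RNA reverse-transcribed, PCR-amplified, labelled and resolved by capillary electrophoresis; gain or loss relative to DMSO.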

[10] = ATG_PXRE_CIS: Attagene CIS-FACTORIAL HepG2 Assay for human Pregnane X Receptor Element (PXRE) (AID 2282957); settings: HepG2 Attagene CIS-FACTORIAL PXRE reporter, mRNA; actives raise or lower the signal
Summary of the method: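 Read-out: fluorescence of reporter-specific RT-PCR products resolved by capillary electrophoresis, fitted bidirectionally relative to DMSO. Human HepG2 liver cells carried transfected cis-promoter reporter units and were exposed to chemicals for 24 h.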

[11] = ATG_PPRE_CIS: Attagene CIS-FACTORIAL HepG2 Assay for human Peroxisome Proliferator-activated Response Element (PPRE) (AID 2282958); settings: HepG2 PPRE cis-element reporter, Attagene transcription factor profiling; actives raise or lower the signal
Summary of the method: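 HepG2, transient MRTU transfection (cis promoter elements, endogenous TFs). 24 h dosing. RNA → oligo(dT) RT → PCR → 6-FAM primer extension → HpaI digest → CE. Bidirectional fit vs DMSO.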

[12] = ATG_RORE_CIS: Attagene CIS-FACTORIAL HepG2 Assay for human RAR-related Orphan Receptor Element (RORE) (AID 2282959); settings: HepG2 Attagene cis-factorial RORE reporter, mRNA; actives raise or lower the signal
Summary of the method: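 Transient MRTU transfection of human HepG2 liver cells (FuGene 6); 24 h compound exposure; TriZol RNA, oligo(dT) RT, PCR, FAM labeling, HpaI cut, CE fragment analysis. DMSO = negative control/baseline.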

[13] = ATG_Sox_CIS: Attagene CIS-FACTORIAL HepG2 Assay for human SRY-box transcription factor (SOX) (AID 2282960); settings: HepG2 Attagene cis-factorial SOX reporter, mRNA; actives raise or lower the signal
Summary of the method: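 Endogenous factor activity in human liver HepG2 cells carrying transfected cis-regulated reporter units. RNA taken 24 h post-dose, reverse-transcribed, PCR-amplified and sized by capillary electrophoresis. Gain or loss of signal fitted relative to DMSO.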

[14] = target: Transcription factor Sp1 (Homo sapiens) (UniProt P08047); test: ATG_Sp1_CIS: Attagene CIS-FACTORIAL HepG2 Assay for human Specificity Protein 1 (Sp1) (AID 2282961); settings: HepG2 Sp1 cis-reporter transcription, actives raise or lower the signal
Summary of the method: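 Transient MRTU-transfected HepG2, 24 h compound exposure. Total RNA → oligo(dT) RT → PCR of reporter → 6-FAM primer extension → HpaI digest → CE. Endpoint fitted both directions vs DMSO.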

[15] = ATG_SREBP_CIS: Attagene CIS-FACTORIAL HepG2 Assay for human Sterol Regulatory Element Binding (SREBP) (AID 2282962); settings: HepG2 Attagene cis-factorial SREBP reporter, mRNA; actives raise or lower the signal
Summary of the method: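 Readout: fluorescent reporter-transcript peaks resolved by capillary electrophoresis after RT-PCR. Cells were human HepG2 carrying transfected cis-promoter reporter constructs, dosed for 24 h. Gain or loss of signal was fitted against DMSO controls.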

[16] = ATG_TA_CIS: Attagene CIS-FACTORIAL HepG2 Assay for human TA Basal Promoter (AID 2282964); settings: HepG2 Attagene CIS-factorial TA basal promoter reporter; actives raise or lower the signal
Summary of the method: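 Background-control readout: TA basal promoter reporter mRNA, fitted in both directions relative to DMSO. Measured by RT-PCR and capillary electrophoresis 24 hours after treating HepG2 human liver cells transiently carrying multiplexed cis-regulated reporter constructs.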

[17] = ATG_ISRE_CIS: Attagene CIS-FACTORIAL HepG2 Assay for human Interferon Regulatory Factor 1 (IRF1) binding to an Interferon-Stimulated Response Element (ISRE) (AID 2282948); settings: HepG2 ISRE cis-reporter (Attagene), mRNA transcription readout; actives raise or lower the signal
Summary of the method: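 Read-out: fluorescent RT-PCR products resolved by capillary electrophoresis, reporting endogenous transcription factor activity via ISRE-driven reporter mRNA in transfected HepG2 cells dosed for 24 h; gain or loss fitted relative to DMSO.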

[18] = target: Paired box protein Pax-6 (Homo sapiens) (UniProt P26367); test: ATG_Pax6_CIS: Attagene CIS-FACTORIAL HepG2 Assay for human Paired Box 6 (PAX6) (AID 2282956); settings: HepG2 CIS-FACTORIAL PAX6 reporter transcription, RNA readout; actives raise or lower the signal
Summary of the method: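 Readout: reporter transcript fluorescence after RT-PCR and capillary electrophoresis. Cells: HepG2, transiently transfected with cis-regulated MRTUs. Exposure 24 h. Gain or loss of signal fitted bidirectionally relative to DMSO.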

[19] = target: Signal transducer and activator of transcription 3 (Homo sapiens) (UniProt P40763); test: ATG_STAT3_CIS: Attagene CIS-FACTORIAL HepG2 Assay for human Signal Transducer and Activator of Transcription 3 (STAT3) (AID 2282963); settings: HepG2, Attagene cis-factorial STAT3 reporter transcription; actives raise or lower the signal
Summary of the method: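 Readout is reporter transcript quantified by RT-PCR and capillary electrophoresis, with 6-FAM primer extension and HpaI digestion. Total RNA is taken 24 h after dosing transiently transfected HepG2 carrying cis-regulated reporter units. Bidirectional fit against DMSO.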

[20] = ATG_PBREM_CIS: Attagene CIS-FACTORIAL HepG2 Assay for human Phenobarbital-responsive Enhancer Module (PBREM) (AID 2282955); settings: HepG2 PBREM cis-reporter, Attagene multiplexed transcription; actives raise or lower the signal
Summary of the method: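 Endogenous transcription factors in human liver HepG2 cells drive a PBREM cis-element reporter, whose transcript level after 24 h treatment is quantified by RT-PCR with capillary electrophoresis; activity fitted in both directions against DMSO.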

Measured: AC50

Sequence of Heat shock factor protein 1 (Homo sapiens) (Q00613 whole entry, looked up): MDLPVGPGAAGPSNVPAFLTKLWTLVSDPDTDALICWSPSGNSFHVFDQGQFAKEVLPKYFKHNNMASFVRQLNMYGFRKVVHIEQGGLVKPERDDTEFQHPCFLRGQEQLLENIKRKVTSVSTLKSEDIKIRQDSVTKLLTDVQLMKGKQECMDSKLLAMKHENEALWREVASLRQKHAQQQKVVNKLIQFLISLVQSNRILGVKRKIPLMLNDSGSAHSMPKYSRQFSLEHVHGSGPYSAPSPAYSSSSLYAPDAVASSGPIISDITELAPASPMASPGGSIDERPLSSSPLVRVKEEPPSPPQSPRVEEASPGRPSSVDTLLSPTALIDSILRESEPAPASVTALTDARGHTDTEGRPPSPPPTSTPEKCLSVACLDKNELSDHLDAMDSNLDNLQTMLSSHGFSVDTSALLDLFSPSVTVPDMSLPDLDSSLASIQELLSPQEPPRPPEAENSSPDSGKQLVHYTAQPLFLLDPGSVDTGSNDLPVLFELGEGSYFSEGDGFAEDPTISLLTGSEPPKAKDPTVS
Sequence of Bile acid receptor (Homo sapiens) (Q96RI1 whole entry, looked up): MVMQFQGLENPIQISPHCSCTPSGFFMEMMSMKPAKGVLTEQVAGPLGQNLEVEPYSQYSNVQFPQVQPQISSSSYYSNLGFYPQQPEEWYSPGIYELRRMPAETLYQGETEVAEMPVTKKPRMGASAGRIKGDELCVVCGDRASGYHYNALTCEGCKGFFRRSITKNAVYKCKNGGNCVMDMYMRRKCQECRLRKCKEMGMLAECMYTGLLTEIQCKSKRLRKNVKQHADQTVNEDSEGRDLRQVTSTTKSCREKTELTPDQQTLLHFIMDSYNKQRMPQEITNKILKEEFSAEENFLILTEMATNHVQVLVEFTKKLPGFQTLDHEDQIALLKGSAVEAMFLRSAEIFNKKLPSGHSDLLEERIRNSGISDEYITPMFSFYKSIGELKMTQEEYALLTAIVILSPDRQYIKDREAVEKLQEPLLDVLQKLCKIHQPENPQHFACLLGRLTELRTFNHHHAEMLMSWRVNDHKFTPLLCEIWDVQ
Sequence of Transcription factor Sp1 (Homo sapiens) (P08047 whole entry, looked up): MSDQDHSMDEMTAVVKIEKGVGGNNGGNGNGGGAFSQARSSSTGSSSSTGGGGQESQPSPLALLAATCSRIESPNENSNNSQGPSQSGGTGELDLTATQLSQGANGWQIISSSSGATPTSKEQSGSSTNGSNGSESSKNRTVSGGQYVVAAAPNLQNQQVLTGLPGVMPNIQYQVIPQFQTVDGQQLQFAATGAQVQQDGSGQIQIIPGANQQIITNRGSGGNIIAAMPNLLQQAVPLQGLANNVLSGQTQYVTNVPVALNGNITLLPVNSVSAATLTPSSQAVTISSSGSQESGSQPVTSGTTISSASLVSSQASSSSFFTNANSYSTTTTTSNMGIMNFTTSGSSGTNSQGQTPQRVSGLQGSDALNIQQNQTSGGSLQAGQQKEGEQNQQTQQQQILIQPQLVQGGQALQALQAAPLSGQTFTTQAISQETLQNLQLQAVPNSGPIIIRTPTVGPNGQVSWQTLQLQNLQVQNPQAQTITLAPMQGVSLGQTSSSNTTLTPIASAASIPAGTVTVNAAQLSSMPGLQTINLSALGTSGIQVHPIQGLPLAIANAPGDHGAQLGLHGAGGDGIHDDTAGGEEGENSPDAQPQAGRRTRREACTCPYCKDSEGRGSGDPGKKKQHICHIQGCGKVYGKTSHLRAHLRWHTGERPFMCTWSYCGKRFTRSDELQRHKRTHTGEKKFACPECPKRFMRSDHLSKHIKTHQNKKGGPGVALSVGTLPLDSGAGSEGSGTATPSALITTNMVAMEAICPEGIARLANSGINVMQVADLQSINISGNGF
Sequence of Hepatocyte nuclear factor 6 (Homo sapiens) (Q9UBC0 whole entry, looked up, the tested form may be a part): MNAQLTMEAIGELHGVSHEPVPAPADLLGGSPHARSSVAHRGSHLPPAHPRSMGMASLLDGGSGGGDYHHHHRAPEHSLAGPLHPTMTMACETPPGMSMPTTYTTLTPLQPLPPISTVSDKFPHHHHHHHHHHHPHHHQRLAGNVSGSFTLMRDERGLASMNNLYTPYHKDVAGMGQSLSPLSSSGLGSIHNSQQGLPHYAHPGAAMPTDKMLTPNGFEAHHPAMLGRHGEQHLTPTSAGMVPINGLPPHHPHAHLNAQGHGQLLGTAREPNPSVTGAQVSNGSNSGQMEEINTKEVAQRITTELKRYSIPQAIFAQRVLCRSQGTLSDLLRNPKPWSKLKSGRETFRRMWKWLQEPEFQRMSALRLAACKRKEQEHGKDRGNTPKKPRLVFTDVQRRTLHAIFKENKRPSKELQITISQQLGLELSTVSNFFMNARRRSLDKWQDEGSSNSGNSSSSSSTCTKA
Sequence of Paired box protein Pax-6 (Homo sapiens) (P26367 whole entry, looked up): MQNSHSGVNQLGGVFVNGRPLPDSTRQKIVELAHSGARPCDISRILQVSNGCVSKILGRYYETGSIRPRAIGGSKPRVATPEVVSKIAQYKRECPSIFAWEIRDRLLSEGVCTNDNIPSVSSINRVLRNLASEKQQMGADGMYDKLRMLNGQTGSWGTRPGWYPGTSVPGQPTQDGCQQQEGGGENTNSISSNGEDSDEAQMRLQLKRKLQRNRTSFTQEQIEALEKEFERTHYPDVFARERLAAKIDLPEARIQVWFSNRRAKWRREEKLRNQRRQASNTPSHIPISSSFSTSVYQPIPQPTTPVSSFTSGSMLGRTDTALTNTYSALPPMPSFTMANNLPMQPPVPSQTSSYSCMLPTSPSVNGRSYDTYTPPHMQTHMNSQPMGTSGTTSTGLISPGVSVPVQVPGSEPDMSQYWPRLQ
Sequence of Signal transducer and activator of transcription 3 (Homo sapiens) (P40763 whole entry, looked up): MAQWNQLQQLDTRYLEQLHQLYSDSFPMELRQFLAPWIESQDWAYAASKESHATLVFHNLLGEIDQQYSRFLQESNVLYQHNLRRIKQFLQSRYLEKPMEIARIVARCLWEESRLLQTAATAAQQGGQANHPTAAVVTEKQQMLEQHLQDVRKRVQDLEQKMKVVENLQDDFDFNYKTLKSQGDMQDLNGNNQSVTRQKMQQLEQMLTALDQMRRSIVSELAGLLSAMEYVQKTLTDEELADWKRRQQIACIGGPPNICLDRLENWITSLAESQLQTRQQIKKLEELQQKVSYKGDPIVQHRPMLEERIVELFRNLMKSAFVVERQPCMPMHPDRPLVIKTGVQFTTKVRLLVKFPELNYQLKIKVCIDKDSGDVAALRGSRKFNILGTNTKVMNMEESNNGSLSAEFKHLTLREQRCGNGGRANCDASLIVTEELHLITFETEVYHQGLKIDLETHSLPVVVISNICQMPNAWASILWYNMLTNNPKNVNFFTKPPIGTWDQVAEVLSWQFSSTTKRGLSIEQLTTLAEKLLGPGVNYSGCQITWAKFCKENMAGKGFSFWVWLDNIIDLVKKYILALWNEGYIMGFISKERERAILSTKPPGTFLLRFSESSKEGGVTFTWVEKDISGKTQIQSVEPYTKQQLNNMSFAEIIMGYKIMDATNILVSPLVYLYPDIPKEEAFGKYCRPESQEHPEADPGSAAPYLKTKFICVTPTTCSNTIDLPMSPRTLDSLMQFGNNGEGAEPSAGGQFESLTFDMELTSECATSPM
Sequence of Hypoxia-inducible factor 1-alpha (Homo sapiens) (Q16665 whole entry, looked up, the tested form may be a part): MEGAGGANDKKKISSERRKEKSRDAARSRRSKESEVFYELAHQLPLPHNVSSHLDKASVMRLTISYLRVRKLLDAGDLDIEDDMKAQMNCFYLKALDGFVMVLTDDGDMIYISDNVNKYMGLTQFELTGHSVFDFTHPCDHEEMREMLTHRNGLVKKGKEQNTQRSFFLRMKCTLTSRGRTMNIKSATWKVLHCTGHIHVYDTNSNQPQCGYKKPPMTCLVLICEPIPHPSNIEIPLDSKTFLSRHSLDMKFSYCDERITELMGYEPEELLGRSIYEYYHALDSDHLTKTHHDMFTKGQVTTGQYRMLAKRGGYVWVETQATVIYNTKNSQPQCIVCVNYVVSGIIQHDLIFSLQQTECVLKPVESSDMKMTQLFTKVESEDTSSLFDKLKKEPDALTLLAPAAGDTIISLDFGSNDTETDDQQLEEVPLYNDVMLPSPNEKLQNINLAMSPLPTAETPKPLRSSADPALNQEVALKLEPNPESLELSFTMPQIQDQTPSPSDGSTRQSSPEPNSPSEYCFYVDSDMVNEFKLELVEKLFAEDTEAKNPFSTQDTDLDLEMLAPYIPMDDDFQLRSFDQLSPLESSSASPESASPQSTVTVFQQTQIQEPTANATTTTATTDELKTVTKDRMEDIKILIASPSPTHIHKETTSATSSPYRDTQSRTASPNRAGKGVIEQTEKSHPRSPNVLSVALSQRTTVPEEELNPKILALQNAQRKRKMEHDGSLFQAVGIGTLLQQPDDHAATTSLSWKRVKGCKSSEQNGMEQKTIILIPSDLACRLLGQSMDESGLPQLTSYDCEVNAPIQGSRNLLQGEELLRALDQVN

CCCCCCCC(=O)OCC
not listed: [17] | [18] | [19] | [20]
inactive: all other assays above

Cc1cc(C)n(CO)n1
not listed: [3] | [20]
inactive: all other assays above

C=C(C)C1CC=C(C)C(OC(C)=O)C1 (stereo not drawn)
not listed: [17] | [20]
inactive: all other assays above

O=C(O)C1CCC(C(=O)O)CC1 (stereo not drawn)
not listed: [8] | [9] | [11]
inactive: all other assays above

C=C(C)C(=O)OCC(O)COc1ccc(C(C)(C)c2ccc(OCC(O)COC(=O)C(=C)C)cc2)cc1 (stereo not drawn)
inactive: [1] | [2] | [4] | [5] | [7] | [20] | [12] | [14]
active: [17] 27 µM | [6] 31.1 µM | [8] 46.9 µM | [9] 52.7 µM | [10] 2.17 µM | [11] 14.7 µM | [13] 65 µM | [15] 51 µM | [16] 28.3 µM

C1CCSC1
not listed: [12] | [17] | [20]
inactive: all other assays above

Cc1ccc([N+](=O)[O-])cc1N
active: [10] 45.4 µM
not listed: [3] | [11] | [20]
inactive: all other assays above

CC(C)(C)NC(=O)[C@H]1CC[C@H]2[C@@H]3CC[C@H]4NC(=O)C=C[C@]4(C)[C@H]3CC[C@]12C
active: [9] 68.3 µM | [10] 14.1 µM
not listed: [6] | [17]
inactive: all other assays above
